Laboratory results from the supplement of paper PMC6555819.

Columns and labels:
Test in all cases: PBM binding z-score (relative to random genomic background probes); higher = stronger binding; sequences stand for … in GC…GCGATTGACAGCGTAGAATGAAGG
[1] = test system: FXR:RXRa (NR concentration 270 nM, RXRa partner concentration 90 nM)
Outline: (§1)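 Ligand-free nuclear receptor dimers were bound for 1 h to custom Agilent 4×180K protein-binding microarrays. Detection used antibodies against each partner (one per run). Binding z-scores rest on regression-normalized fluorescence, with random background probes as the reference.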

[2] = test system: LXRa:RXRa (NR concentration 270 nM, RXRa partner concentration 90 nM)
Outline: as §1

[3] = test system: LXRa homodimer (NR concentration 270 nM)
Outline: as §1

[4] = test system: LXRb:RXRa (NR concentration 270 nM, RXRa partner concentration 90 nM)
Outline: as §1

[5] = test system: LXRb homodimer (NR concentration 270 nM)
Outline: as §1

[6] = test system: PPARa:RXRa (NR concentration 270 nM, RXRa partner concentration 90 nM)
Outline: as §1

[7] = test system: PPARg:RXRa (NR concentration 180 nM, RXRa partner concentration 90 nM)
Outline: as §1

[8] = test system: PPARg:RXRa 270nM:90nM, anti-RXR (NR concentration 270 nM, RXRa partner concentration 90 nM)
Outline: as §1

[9] = test system: PPARg:RXRa 30nM:10nM, anti-RXR (NR concentration 30 nM, RXRa partner concentration 10 nM)
Outline: as §1

[10] = test system: PPARg:RXRa 90nM:30nM, anti-RXR (NR concentration 90 nM, RXRa partner concentration 30 nM)
Outline: as §1

Sequence | PBM binding z-score [1] | PBM binding z-score [2] | PBM binding z-score [3] | PBM binding z-score [4] | PBM binding z-score [5] | PBM binding z-score [6] | PBM binding z-score [7] | PBM binding z-score [8] | PBM binding z-score [9] | PBM binding z-score [10]
ATCTCTAGGTAAAAGTTCATTGAATCCCGAGGAT | 2.13 | 3.38 | 4.04 | 2.13 | 1.06 | 4.7 | 8.45 | 7.53 | 7.5 | 8.69
CCGACTGGGGCAATGTTACCATAACGCACAGCCA | -0.585 | -0.725 | -0.195 | -0.162 | -1.01 | 0.11 | 1.21 | 0.645 | -0.14 | 0.223
AGAACGAGGGCACGCTCAGTTGATAGCAGAGTAG | 0.582 | 0.413 | -0.836 | 0.0167 | -0.804 | 2.06 | 2.08 | 1.64 | 0.279 | 0.796
CCTATTAGTTGTCCATAAGGGCAACCGAAGCTCG | 0.902 | 0.553 | 0.8 | 0.558 | 1.17 | 0.459 | 0.174 | 0.706 | -0.0798 | 0.365
ACTATTAGTTCACTTAGGGCAACCGATACGACGC | 1.66 | 0.968 | 0.685 | 0.657 | 0.81 | 0.893 | 1.04 | 0.566 | 0.591 | 0.169
ACAGACAGGTGATGAAGATAACTCAGGCTATCAT | -0.21 | -0.125 | -0.283 | -0.276 | -0.0745 | -0.164 | 0.734 | -0.057 | 0.429 | 0.0893
TGAATGAGGTTAAAGATCAGGGAACGTGGCGTCG | 3.08 | 2.42 | -0.304 | 1.71 | 0.375 | 4.63 | 5.54 | 6.57 | 4.6 | 6.57
CGTACTGGGCCAAAGGTCATTGATTCCAATGCTC | 4.8 | 5.21 | 4.25 | 5.04 | 0.838 | 6.66 | 12.7 | 10.7 | 10.2 | 12.9
AGTATGAGGTTATTAAGATCAGGGAATTGCGGTC | 1.55 | 1.75 | 0.568 | 1.52 | 0.578 | 2.12 | 0.776 | 1.12 | 0.453 | 0.816
TCTTGTAGATCACCAGGAGGTTAAGAAAGATCGA | 0.307 | 1.28 | -0.0899 | 0.866 | -0.174 | 1.39 | -0.000569 | 1.19 | 2.45 | 1.52
CGTGCAAGGTCAAGGTCAGTGAAAGAGACTCGAA | 7.71 | 5.78 | 1.12 | 4.86 | 0.639 | 6.13 | 6.66 | 6.55 | 2.87 | 5.51
CCCAGTTGGTCAAGGTCACACACGCTATAGGTAC | 4.07 | 4.03 | 2.72 | 3.8 | 0.738 | 4.18 | 3.3 | 3.56 | 1.14 | 2.57
TAGCCTAGGTCATTCAGGGGCCAGTACAGAAAGC | 4.86 | 4.11 | 0.86 | 3.16 | 0.986 | 3.6 | 2.29 | 2.39 | 0.132 | 1.25
CCTATTAGTTGACCTTAAGGGCAACCGAAGCTCG | 6.12 | 4.18 | 2.42 | 4 | 1.3 | 4.75 | 1.81 | 3 | 1.29 | 2.42
CGTCCAAGGTCATAGGACGTCAGTGAAGACAGAT | 7.14 | 5.2 | 0.696 | 3.88 | 0.284 | 5.43 | 4.73 | 5.14 | 1.6 | 3.51
TTACCAAGGTGAAAGGTCGTTTATGCACGCCTTG | 3.55 | 3.3 | 0.773 | 3.33 | 0.0475 | 5.2 | 8.69 | 7.73 | 6.93 | 8.46
GCTAGTAGATCAAGGTTAAGAAAGACTAAGCTAA | 0.0668 | 0.637 | -0.651 | 0.372 | -0.999 | 1.46 | 1.22 | 2.22 | 0.524 | 1.57
TCATATAGGTAATACAGGTGAAAGTGGGCATCTA | 1.4 | 1.27 | 0.56 | 1.21 | 0.302 | 2.33 | 2.41 | 3.18 | 4.26 | 3.72
CCTTACGGGTCACTGACCGGTTATAGCATTTGGA | 5.3 | 5.49 | 1.84 | 4.04 | 0.194 | 5 | 3.68 | 4.28 | 1.31 | 2.95
CTCGAAACGTCGTGCTCAGGTGAGTATACCAAAC | -0.453 | -0.656 | -0.383 | -0.688 | -0.52 | -0.553 | -0.362 | -0.781 | -0.655 | -0.34
GGAACGAGGGCAAAGTTAATAGCATCTGTCGACG | 1.04 | 0.812 | -0.00751 | 0.878 | -0.23 | 3.62 | 5.8 | 6.25 | 4.67 | 6.67
ATCTCTAGGTAAGACTCAGTTCAGGGAAGAACGC | 0.579 | 0.883 | 0.863 | 0.68 | 1.19 | 0.432 | 0.216 | 0.397 | 0.337 | 0.289
CGAACTAGGTCATCCAGGCCAGTGAATACATTGA | 4.42 | 2.58 | 0.198 | 1.84 | -0.0916 | 4.97 | 7.7 | 6.3 | 3.77 | 5.63
GCTCGCAGGCCATTTGGGTCACTCAATGACGGGC | 0.079 | 0.0243 | -0.668 | 0.0952 | -1.06 | 1.29 | 0.381 | 0.415 | -0.625 | -0.441

Sequence | PBM binding z-score [1] | PBM binding z-score [2] | PBM binding z-score [3] | PBM binding z-score [4] | PBM binding z-score [5] | PBM binding z-score [6] | PBM binding z-score [7] | PBM binding z-score [8] | PBM binding z-score [9] | PBM binding z-score [10]
ACAGACAGGTGAGGAAGGTAACTCAGGCTATCAT | 0.118 | -0.0457 | -0.223 | 0.105 | -0.143 | 0.173 | 0.575 | -0.276 | 0.0158 | -0.414
CCTCGGAGGAAAACAGGAGGTCAGAGCTGCCAGA | 0.663 | 1.69 | 1.63 | 1.44 | -0.702 | 2.13 | 0.128 | -0.0182 | -0.762 | -0.104
CGTCCAATGTCAATGCTAGGTCAGTGAAAGCATT | 0.511 | 0.781 | 0.797 | 0.644 | -0.123 | 1.01 | -0.028 | 0.117 | -0.386 | 0.0802
ACAGACAGGTGAAGAAGGTAACTCAGGCTATCAT | 0.248 | 0.203 | -0.161 | 0.234 | -0.276 | 0.721 | 0.796 | 0.34 | 0.0156 | -0.0588
ATCTCTAGGCAACCAAGTTCAGTGAATGCCGAAC | 0.291 | 0.227 | 0.263 | 0.113 | 0.281 | 0.303 | 0.114 | 0.0403 | -0.317 | 0.0136
CAGCCTAGGTCAGGGCCAGTAGAGGAGGAACGTT | 1.51 | 0.675 | -0.538 | 0.358 | -1.25 | 1.97 | 0.595 | 0.833 | -0.754 | 0.0745
ACAGACAGGTGAGTCAAGGTAACTCAGCTGGACG | 1.06 | -0.203 | -0.155 | -0.37 | -0.551 | 0.333 | 0.647 | -0.164 | -0.257 | -0.347
ACTATTAGTTGACTTAGGGCAACCTATACGACGC | 0.173 | 0.433 | 0.321 | 0.316 | 0.731 | 0.252 | 1.02 | 0.258 | 0.33 | 0.444
CCTAGCAGGCCAATCTGGGTAACTCAAGGCTTGA | -0.2 | -0.684 | -0.736 | -0.904 | -0.796 | 0.0569 | -0.0846 | -0.366 | -1.08 | -0.958
CCTGCTAGGTCATGTTCAGCTAATCTACAGTATG | 3.33 | 2.25 | 0.437 | 1.65 | 0.467 | 2.69 | 1.36 | 1.91 | 0.403 | 1.16
TAGCCTAGGTCAGATAGGGCCAGTATACGCTATA | 2.49 | 0.979 | -0.0979 | 0.697 | -0.375 | 1.59 | 0.726 | 0.567 | -0.0576 | 0.283
ATCGAAAGGTCGAGGTGAGCATAGAGAAAGGGAA | 4.16 | 3.42 | -0.0507 | 2.7 | 0.363 | 4.61 | 3.46 | 3.8 | 1.66 | 2.84
TCGAGTAGGTTAGGGGCATTCATAATGGCGTCGA | 0.0373 | 0.369 | 0.0659 | 0.931 | -0.211 | 1.4 | 1.06 | 2.19 | 1.35 | 1.98
CGAACTAGGTCTTTGACAGGACAGTGAATAGTAA | -0.13 | 0.047 | -0.136 | -0.238 | -0.525 | 0.769 | 0.674 | 0.585 | 0.162 | 0.43
CCAGACAGGTAAGAAGGTAACTCAGCCTCGATTA | 0.251 | 0.138 | -0.169 | 0.0955 | -0.296 | 0.0886 | 0.35 | -0.153 | -0.728 | -0.359
CCTACTGGGCCACGAACGGTCATTGATTCAGTGA | 0.0231 | 1.38 | 0.691 | -0.0702 | -0.838 | 0.858 | 1.47 | 1.36 | -0.262 | 0.515
CCTAGTTGGTCAGTAGGTCACACACCGGATATGA | 1.75 | 1.75 | 1.22 | 1.64 | 0.533 | 3.62 | 4.58 | 4.46 | 2.18 | 3.85
AGAATGAGGTTATACGTAGAGCAGGGAAGAAAGT | 2.07 | 1.8 | -0.116 | 1.59 | 0.336 | 2.98 | 1.76 | 2.08 | 0.738 | 1.52
GCGATTAGTTGAAAGGGCAACCGAATGATTCTCG | 0.286 | 0.514 | -0.112 | 0.595 | -0.521 | 1.88 | 1.74 | 3.51 | 1.24 | 2.72
CGTCCAAGGTCAAGGTCAGTGAGAGAGACTCGAA | 7.65 | 5.63 | 1.24 | 4.59 | 0.615 | 6.05 | 6.16 | 6.13 | 2.58 | 4.79
TCTTGTAGATCAACAGTAGGTTAAGAAAGATCGA | 0.361 | 0.659 | 0.0852 | 0.659 | -0.18 | 1.13 | 0.249 | 1.49 | 2.78 | 2.39
GGAACCAGGGCATTCGAGTTGATAGCATGGCGAT | 1.3 | 0.74 | -0.0183 | 0.0646 | 0.153 | 1.69 | 0.973 | 0.862 | -0.134 | 0.0636
ATCTCTAGGAAACCAAGTTCAGTGAATGCCGAAC | 0.256 | 0.434 | 0.599 | 0.317 | 0.4 | 0.151 | -0.0218 | 0.0648 | 0.0428 | 0.082
CAACCTAGGTCAAGGTCAAAGTCGGTTTGTGCCA | 6.38 | 5.56 | 3.63 | 4.92 | 1.07 | 5.51 | 5.92 | 5.74 | 2.75 | 4.69
